# VACV Venus inh: inhibitors of vaccinia virus (Venus reporter); actives 0.46% (n = 330,000); Vaccinia virus Venus reporter expression, fluorescence; Potency, µM (titrated, usually from 36.5 µM), for the others: at the top dose activity change, negative = inhibition, most hits filed as inhibitors; calls by dose curve; tested in A549 cells; also: % is scaled to controls: 0 for no effect and ±100 for the full control effect; nearly all actives have a fitted effect of over 30% in size
# Pf growth 96h: inhibits malaria parasite growth, 96 h. AID 504834. actives 6.9% (n = 320,000). Potency, µM (titrated, usually from 28.7 µM), without a hit: top-dose activity change, negative = inhibition, usual class: inhibitors. P. falciparum luciferase reporter growth, 96 h; also: % is scaled to controls: 0 for no effect and ±100 for the full control effect
#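 Erythrocytes infected with luciferase-expressing P. falciparum were dispensed at 2% hematocrit and 0.05% parasitemia (final), then incubated with compounds 96 hours at 37 C in 5% CO2. Luminescence after detection reagent addition reported growth.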
# HCV inhibitor: blocks hepatitis C virus; Huh7.5.1 HCVcc-Cre infection, luciferase reporter, 44 h; Potency, µM (series often up to 41.8 µM), for inactives: top-dose activity change, negative = inhibition, hits mostly inhibitors; actives 3.4% (n = 340,000); AID 651820; also: % is scaled to controls: 0 for no effect and ±100 for the full control effect
#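 Infectious HCV cell culture screen: compound-treated cells (1,000/well, pre-plated 4 h) are infected with HCVcc-Cre at roughly 0.5 moi and grown 44 h. Infection is quantified by luciferase signal after 15 min substrate incubation at room temperature.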
# Pf growth 48h: inhibits P. falciparum growth in the first generation, 48 h; Potency, µM (series often up to 28.7 µM), without a hit: at the highest dose activity change, negative = inhibition, usual class: inhibitors; actives 5.9% (n = 310,000); P. falciparum luciferase growth in erythrocytes, 48 h; also: % is scaled to controls: 0 for no effect and ±100 for the full control effect
#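 Cell-based growth assay: transgenic P. falciparum expressing firefly luciferase, cultured in red cells within RPMI 1640 containing 0.5% w/v Albumax, 24 mM bicarbonate and gentamycin. A drop in luciferase activity indicates inhibition.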
# NS1 function inh: inhibitors of influenza NS1 protein function | actives 0.4% (n = 270,000) | AID 2326 | Potency, µM (doses to about 46.1 µM), inactives show at the top dose activity, positive = more growth; calls by dose curve; also: actives are rising curves; nearly all actives have a fitted effect of over 50% in size
#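 Recovery from NS1-induced slow growth read by OD600 in budding yeast switched to galactose assay medium (pH 6.0, -URA) at 1:100 dilution. Compound 23 nl per well; the matching strain lacking NS1 serves as control.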
# Vaccinia mCherry: inhibitors of vaccinia virus infection (mCherry reporter signal); Vaccinia virus mCherry reporter infection, fluorescence; AID 720579; actives 0.63% (n = 310,000); Potency, µM (series often up to 36.5 µM), for inactives: top-dose activity change, negative = inhibition, actives largely listed as inhibitors; calls by dose curve; tested in A549 cells; also: % is scaled to controls: 0 for no effect and ±100 for the full control effect; nearly all actives have a fitted effect of over 35% in size
# * = called active by the depositor; i = inactive; ? = inconclusive; . = not tested or not shown. A selection: hits, their analogues and other compounds. The true share with any hit is near 11%. Unless noted, calls follow the shape of the dose curve; as a rule, active = well fitted inhibition curve with a large enough effect; inconclusive = small, poorly fitted or top-dose-only effect, or another doubt; inactive = no such curve, though single readings can be large or run the other way. Potency is read from the fitted curve at half-maximal effect.
SMILES,VACV Venus inh,Pf growth 96h,HCV inhibitor,Pf growth 48h,NS1 function inh,Vaccinia mCherry
COc1ccc(C(C(=O)NC2CCCCC2)N(C(=O)c2sc(C)nc2C)c2ccc(OC)cc2)cc1 (configuration not stated),-13%,0%,7%,62%,-3%,-14%
NC/C=C/C(=O)O,-15%,12%,.,13%,1%,-2%
CC(NC(=O)c1cc2ccccc2o1)c1cccs1 (configuration not stated),-12%,8.3µM*,-13%,.,-51%,i
COC(=O)c1c(C(=O)OC)c(-c2ccc(Cl)cc2)n2c1CS(=O)(=O)C2,-12%,?,2%,1.5µM*,-4%,i
CN(c1ccccc1)S(=O)(=O)c1cccc(NC(=O)CC(C)(C)C)c1,-11%,12µM*,?,-17%,-23%,-18%
CCOc1ncnc2c1[nH]c1ccccc12,-26%,-6%,10µM*,92%,-33%,?
COc1cccc(C=Nc2cc(C)on2)c1O,.,-10%,-25%,-13%,-19%,.
Cc1ccc(-n2nc(C)c3nc(CCC(=O)Nc4cccc(F)c4)c(=O)n(C)c32)cc1,-5%,.,.,.,.,-13%
CC(=O)Nc1ccccc1C(=O)C(=O)Nc1cccc(Br)c1,-6%,?,?,26%,3%,2%
COc1ccc(C(=O)N2CCC(C(=O)c3ccc(F)cc3)CC2)cc1,-20%,8%,-3%,-10%,-24%,-26%
Cc1ccc(C(C)C)c(OCCNCc2ccccc2)c1,.,336%,-4%,8%,-21%,.
O=[N+]([O-])C(=C1SCCS1)C(=C(Cl)Cl)N1CCCCC1,0%,27%,-1%,-13%,.,i
CCOc1cc(-c2nc(-c3cc(OC)c(OC)c(OC)c3)no2)cc(OCC)c1OCC,.,.,.,.,2%,.
CCOc1ccccc1N(CC(=O)NC1CCCCC1)S(=O)(=O)c1ccccc1,-16%,?,-18%,?,-14%,i
CC1(c2ccc3ccccc3c2)NC(=O)N(CC(=O)N2CCC(C(N)=O)CC2)C1=O (configuration not stated),0%,8%,28%,1%,.,i
CCN(Cc1ccccc1)C(c1cc2cc(C)ccc2[nH]c1=O)c1nnnn1CCOC (configuration not stated),-12%,12µM*,-1%,?,-37%,.
COc1ccc(-c2nc(C)c(C(C)=O)n2O)cc1,.,4.7µM*,-6%,10%,-13%,.
Cc1cc(C)nc(/N=C(\N)Nc2ccc(S(=O)(=O)Nc3nccc(C)n3)cc2)n1,-8%,4.1µM*,?,44%,1%,-14%
COc1ccc(N2CCN(c3oc(COc4ccccc4)nc3C#N)CC2)cc1,-15%,55%,-19%,13µM*,6%,-22%
Cc1nn(-c2ccc(Cl)cc2)c(=O)c2ccccc12,.,123%,5%,74%,-1%,.
CCOc1ccccc1OCCCOc1ccc([N+](=O)[O-])cc1Cl,-27%,10µM*,13µM*,?,-91%,.
COc1ccc(Cl)cc1NC(=O)CN(C)CC(=O)Nc1cc(OC)c(OC)c(OC)c1,.,?,?,15µM*,-3%,.
CC(=O)Nc1ccc(/C(C)=N/Nc2nc(Nc3ccccc3)nc(N3CCOCC3)n2)cc1,-2%,26%,?,2.1µM*,2%,-10%
CC1CCc2nc3ccccc3c(C(=O)OCC(=O)N3CCc4ccccc43)c2C1 (configuration not stated),-13%,?,?,8.3µM*,29%,12%
Cc1cc(C(=O)NCc2ccc(Cl)cc2)c2c(C)nn(-c3ccccc3)c2n1,1%,.,.,.,.,1%
SMILES,VACV Venus inh,Pf growth 96h,HCV inhibitor,Pf growth 48h,NS1 function inh,Vaccinia mCherry
CCN(Cc1ccccc1)C(=O)COc1ccccc1,-18%,8.3µM*,27%,16%,-9%,-20%
O=c1c2ccccc2sn1-c1ccccc1,-21%,.,?,?,-107%,i
CN1CCN(S(=O)(=O)c2ccc(Br)s2)CC1,.,28%,17%,12%,-11%,.
O=C(c1ccccn1)N(Cc1cccs1)C1(C(=O)NC2CCCCC2)CCCCC1,-8%,56%,11µM*,-28%,.,-4%
Cc1cc(C)cc(N2C(=O)CC(Sc3ccccc3C(=O)O)C2=O)c1 (configuration not stated),-10%,64%,29%,50%,-79%,i
Cc1ccc(Sc2ncnc3onc(C)c23)cc1,-14%,?,-16%,?,-30%,-12%
Cn1c(O)c(/C=N/NC(=O)c2cc3ccccc3cc2O)c2ccccc21,?,?,?,?,-6%,7.9µM*
Cc1ccc(Cn2c(=O)c3c(nc4n3CCN4Cc3ccco3)n(C)c2=O)cc1,-16%,33%,?,13µM*,?,-10%

# Screens: PubChem, National Center for Advancing Translational Sciences (NCATS)
